Broadly, the AC50 is the concentration at which the activity in the assay is half-maximal.

Records with an inconclusive call do not appear. Calls of active or inactive are those of the source. Rule for the calls, unless noted: active = hit-call score of the fitted dose curve at least 0.9, where 1 is the maximum; inactive = score below 0.9.

This passage reports outcome and AC50 results from PubChem BioAssay (EPA / NIEHS).

Read-out in assay [1]: Pyruvate Dehydrogenase Kinase 4 (PDK4), PDK4 (gene 5166)
Kind of assay: LTEA_HepaRG_PDK4: Life Technologies and Expression Analysis (LTEA) Assay for Pyruvate Dehydrogenase Kinase 4 (PDK4) using HepaRG (AID 2283525). To be noted: mRNA level, 48 h; actives raise or lower the signal. Summed up:
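Readout is qRT-PCR of PDK4 transcript, normalized to three housekeeping genes, with bidirectional fitting against 0.5% DMSO vehicle. Differentiated HepaRG cells were treated 48 h in serum-free induction medium, duplicate wells, eight-point half-log series topping at 100 uM.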

Read-out in assay [2]: NAD(P)H dehydrogenase [quinone] 1 (NQO1), NQO1 (gene 1728)
Kind of assay: LTEA_HepaRG_NQO1: Life Technologies and Expression Analysis (LTEA) Assay for NAD(P)H dehydrogenase [quinone] 1 (NQO1) using HepaRG (AID 2283526). As to conditions: mRNA level, 48 h; actives raise or lower the signal. Summed up: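 In this assay, gene expression is read by qRT-PCR after 48 h exposure of HepaRG cells to eight concentrations (max 100 uM, half-log) in 0.5% DMSO. Each chemical runs in duplicate, and activity is scored relative to vehicle.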

Read-out in assay [3]: Nuclear factor erythroid 2-related factor 2 (Homo sapiens) (UniProt Q16236)
The assay can be described thus: LTEA_HepaRG_NFE2L2: Life Technologies and Expression Analysis (LTEA) Assay for Nuclear factor erythroid 2-related factor 2 (NFE2L2) Transcription Factor using HepaRG (AID 2283527). To be noted: mRNA level, 48 h; actives raise or lower the signal. Summed up: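 NFE2L2 transcript level was read by qRT-PCR (housekeeping ACTB/GAPDH/POLR2A normalisation) after 48 h chemical treatment of HepaRG in serum-free induction medium. Duplicate 8-point half-log curves, top 100 uM, 0.5% DMSO vehicle; up- or down-regulation fitted against vehicle.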

Read-out in assay [4]: succinate dehydrogenase complex iron sulfur subunit B (SDHB), SDHB (gene 6390)
Kind of assay: LTEA_HepaRG_SDHB: Life Technologies and Expression Analysis (LTEA) Assay for succinate dehydrogenase complex iron sulfur subunit B (SDHB) using HepaRG (AID 2283528). To be noted: mRNA level, 48 h; actives raise or lower the signal. In a few lines: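 HepaRG cells (~100,000/well, plated 48 h) exposed in duplicate for 48 h in serum-free induction medium to 8-point half-log series from 100 uM in 0.5% DMSO; mRNA by qRT-PCR normalised to ACTB, GAPDH, POLR2A; bidirectional fit versus DMSO.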

Read-out in assay [5]: Signal transducer and activator of transcription 3 (Homo sapiens) (UniProt P40763)
The assay can be described thus: LTEA_HepaRG_STAT3: Life Technologies and Expression Analysis (LTEA) Assay for Signal transducer and activator of transcription (STAT3) using HepaRG (AID 2283529). To be noted: mRNA level, 48 h; actives raise or lower the signal. In a few lines: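 STAT3 transcript quantified by qRT-PCR against three housekeeping genes (ACTB, GAPDH, POLR2A), fitted both directions relative to DMSO. HepaRG cultures exposed 48 h to eight half-log concentrations, top 100 uM, 0.5% DMSO, serum-free induction medium.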

Read-out in assay [6]: solute carrier (SLCO1B1), SLCO1B1 (gene 10599)
Kind of assay: LTEA_HepaRG_SLCO1B1: Life Technologies and Expression Analysis (LTEA) Assay for solute carrier (SLCO1B1) using HepaRG (AID 2283530). To be noted: mRNA level, 48 h; actives raise or lower the signal. Summed up:
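Differentiated human HepaRG cells, plated 48 h, switched to serum-free induction medium and exposed in duplicate for 48 h to 8 half-log concentrations (top 100 uM) in 0.5% DMSO. SLCO1B1 mRNA by TaqMan qRT-PCR, normalized to ACTB/GAPDH/POLR2A.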

Read-out in assay [7]: sulfotransferase 2A1 (SULT2A1), SULT2A1 (gene 6822)
The assay can be described thus: LTEA_HepaRG_SULT2A1: Life Technologies and Expression Analysis (LTEA) Assay for sulfotransferase 2A1 (SULT2A1) using HepaRG (AID 2283531). To be noted: mRNA level, 48 h; actives raise or lower the signal. Summed up:
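Differentiated human HepaRG cells in serum-free induction medium were exposed for 48 h to eight half-log concentrations (top 100 uM, 0.5% DMSO). SULT2A1 mRNA was measured by qRT-PCR, normalized to ACTB, GAPDH and POLR2A, and fitted bidirectionally against DMSO.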

Read-out in assay [8]: Transforming Growth Factor (TGFA), TGFA (gene 7039)
The assay can be described thus: LTEA_HepaRG_TGFA: Life Technologies and Expression Analysis (LTEA) Assay for Transforming Growth Factor (TGFA) using HepaRG (AID 2283532). To be noted: mRNA level, 48 h; actives raise or lower the signal. Summed up:
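TGFA transcript quantified by qRT-PCR (Fluidigm arrays) against three housekeeping genes, after 48 hours chemical treatment of HepaRG cells. Top concentration 100 uM with half-log dilutions, 8 points, duplicates, 0.5% DMSO.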

Read-out in assay [9]: Transforming Growth Factor (TGFB1), TGFB1 (gene 7040)
Kind of assay: LTEA_HepaRG_TGFB1: Life Technologies and Expression Analysis (LTEA) Assay for Transforming Growth Factor (TGFB1) Transporter using HepaRG (AID 2283533). As to conditions: mRNA level, 48 h; actives raise or lower the signal. Summed up: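 Differentiated human HepaRG cells in serum-free induction medium were exposed in duplicate for 48 h to eight concentrations (top 100 uM, half-log steps, 0.5% DMSO). TGFB1 mRNA was quantified by qRT-PCR, normalized to ACTB, GAPDH, POLR2A, and fitted bidirectionally against DMSO.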

Read-out in assay [10]: TIMP1, TIMP1 (gene 7076)
The assay can be described thus: LTEA_HepaRG_TIMP1: Life Technologies and Expression Analysis (LTEA) Assay for TIMP1 using HepaRG (AID 2283534). To be noted: mRNA level, 48 h; actives raise or lower the signal. Summed up:
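Differentiated human HepaRG cells in serum-free induction medium were exposed 48 h to chemicals (8 half-log concentrations, top 100 uM, 0.5% DMSO). TIMP1 mRNA was quantified by TaqMan qRT-PCR, normalized to ACTB/GAPDH/POLR2A; bidirectional fit versus DMSO.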

Read-out in assay [11]: Tumor necrosis factor receptor 1 (TNFRSF1A), TNFRSF1A (gene 7132)
The assay can be described thus: LTEA_HepaRG_TNFRSF1A: Life Technologies and Expression Analysis (LTEA) Assay for Tumor necrosis factor receptor 1 (TNFRSF1A) using HepaRG (AID 2283535). To be noted: mRNA level, 48 h; actives raise or lower the signal. Summed up:
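Differentiated human HepaRG cells were exposed in duplicate for 48 h in serum-free induction medium to eight concentrations (top 100 uM, half-log steps, 0.5% DMSO). TNFRSF1A mRNA was quantified by qRT-PCR, normalized to ACTB, GAPDH and POLR2A, then fitted bidirectionally against DMSO.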

Read-out in assay [12]: Thyroid Hormone Responsive (THRSP), THRSP (gene 7069)
Kind of assay: LTEA_HepaRG_THRSP: Life Technologies and Expression Analysis (LTEA) Assay for Thyroid Hormone Responsive (THRSP) using HepaRG (AID 2283536). As to conditions: mRNA level, 48 h; actives raise or lower the signal. In a few lines: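 THRSP transcript quantified by Fluidigm qRT-PCR against three housekeeping genes after 48 h chemical exposure of HepaRG cells in serum-free induction medium; eight-point half-log series, top 100 uM, 0.5% DMSO vehicle, duplicate wells.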

Read-out in assay [13]: UDP glucuronosyltransferase (UGT1A1), UGT1A1 (gene 54658)
The assay can be described thus: LTEA_HepaRG_UGT1A1: Life Technologies and Expression Analysis (LTEA) Assay for UDP glucuronosyltransferase (UGT1A1) using HepaRG (AID 2283538). To be noted: mRNA level, 48 h; actives raise or lower the signal. In a few lines: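 mRNA induction or loss of UGT1A1, by TaqMan qRT-PCR, in duplicate HepaRG wells after 48 h exposure to half-log dilutions topping at 100 uM; DMSO (0.5%) served as baseline.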

Read-out in assay [14]: UDP glucuronosyltransferase (UGT1A6), UGT1A6 (gene 54578)
Kind of assay: LTEA_HepaRG_UGT1A6: Life Technologies and Expression Analysis (LTEA) Assay for UDP glucuronosyltransferase (UGT1A6) using HepaRG (AID 2283539). To be noted: mRNA level, 48 h; actives raise or lower the signal. Summed up:
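Human HepaRG cells were dosed for 48 h in serum-free induction medium with 0.5% DMSO vehicle, eight-point half-log series from 100 uM, in duplicate. UGT1A6 mRNA was measured by qRT-PCR, normalized to ACTB, GAPDH, POLR2A, and fitted bidirectionally against DMSO.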

Read-out in assay [15]: X-box binding protein 1 (XBP1), XBP1 (gene 7494)
The assay can be described thus: LTEA_HepaRG_XBP1: Life Technologies and Expression Analysis (LTEA) Assay for X-box binding protein 1 (XBP1) using HepaRG (AID 2283540). To be noted: mRNA level, 48 h; actives raise or lower the signal. In a few lines: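 Differentiated human HepaRG cells in serum-free induction medium were exposed in duplicate for 48 h to eight half-log concentrations up to 100 uM in 0.5% DMSO. XBP1 mRNA was quantified by qRT-PCR, normalised to ACTB, GAPDH and POLR2A, with bidirectional fitting against DMSO.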

Assay [16] can be described thus: LTEA_HepaRG_LDH_cytotoxicity: Cytotoxicity Assessment in the Life Technologies and Expression Analysis (LTEA) Assay (AID 2283563; active = hit-call score of the fitted dose curve at least 0.9, where 1 is the maximum). Summed up:
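Differentiated human HepaRG cells, plated 48 h beforehand, were switched to serum-free induction medium and exposed for 48 h to eight half-log concentrations (top 100 uM) in 0.5% DMSO. LDH was measured in spent medium; activity was fitted relative to DMSO vehicle.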

Read-out in assay [17]: solute carrier (SLC22A1), SLC22A1 (gene 6580)
Kind of assay: LTEA_HepaRG_SLC22A1: Life Technologies and Expression Analysis (LTEA) Assay for solute carrier (SLC22A1) using HepaRG (AID 2283524). To be noted: mRNA level, 48 h; actives raise or lower the signal. Summed up:
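Transcript level of SLC22A1 quantified by qRT-PCR (normalized to three housekeeping genes) after 48 h chemical exposure of HepaRG cells, eight concentrations up to 100 µM, half-log steps, 0.5% DMSO vehicle. Gain or loss relative to DMSO fitted bidirectionally.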

Read-out in assay [18]: Cellular tumor antigen p53 (Homo sapiens) (UniProt P04637)
Kind of assay: LTEA_HepaRG_TP53: Life Technologies and Expression Analysis (LTEA) Assay for Tumor Protein P53 (TP53) using HepaRG (AID 2283537). As to conditions: mRNA level, 48 h; actives raise or lower the signal. Summed up: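 Differentiated HepaRG cells in serum-free induction medium exposed 48 h in duplicate to 8 half-log concentrations, top 100 uM, 0.5% DMSO. TP53 mRNA by TaqMan qRT-PCR (Fluidigm), normalized to ACTB, GAPDH, POLR2A; fitted bidirectionally versus DMSO.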

The nature of assay [19]: TOX21_p53_BLA_p2_viability: Viability Assessment in the Tox21 HCT-116 p53 Agonism Beta-lactamase Assay, Phase 2 (AID 2283591; active = hit-call score of the fitted dose curve at least 0.9, where 1 is the maximum;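 note: compound exposure lasted 16 h at 37 °C; actives lower the ATP signal meaning cytotoxicity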). In a few lines:
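Cytotoxicity readout: CellTiter-Glo ATP luminescence, 30 min at room temperature, after the beta-lactamase read. Cells were HCT116 exposed 16 h at 37C to compounds pin-transferred at 217-fold dilution from DMSO stocks.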

Assay [20] in a line: ATG_XTT_Cytotoxicity: Cytotoxicity Assessment in the Attagene TRANS-FACTORIAL HepG2 Assay (AID 2283584; active = hit-call score of the fitted dose curve at least 0.9, where 1 is the maximum). Summed up:
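HepG2 human liver cells, transiently transfected with multiple GAL4-UAS reporter units, were dosed and read at 24 h by XTT as cell number. Loss of signal was fitted relative to DMSO negative control baseline.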

Chain of Nuclear factor erythroid 2-related factor 2 (Homo sapiens) (Q16236 whole entry, looked up): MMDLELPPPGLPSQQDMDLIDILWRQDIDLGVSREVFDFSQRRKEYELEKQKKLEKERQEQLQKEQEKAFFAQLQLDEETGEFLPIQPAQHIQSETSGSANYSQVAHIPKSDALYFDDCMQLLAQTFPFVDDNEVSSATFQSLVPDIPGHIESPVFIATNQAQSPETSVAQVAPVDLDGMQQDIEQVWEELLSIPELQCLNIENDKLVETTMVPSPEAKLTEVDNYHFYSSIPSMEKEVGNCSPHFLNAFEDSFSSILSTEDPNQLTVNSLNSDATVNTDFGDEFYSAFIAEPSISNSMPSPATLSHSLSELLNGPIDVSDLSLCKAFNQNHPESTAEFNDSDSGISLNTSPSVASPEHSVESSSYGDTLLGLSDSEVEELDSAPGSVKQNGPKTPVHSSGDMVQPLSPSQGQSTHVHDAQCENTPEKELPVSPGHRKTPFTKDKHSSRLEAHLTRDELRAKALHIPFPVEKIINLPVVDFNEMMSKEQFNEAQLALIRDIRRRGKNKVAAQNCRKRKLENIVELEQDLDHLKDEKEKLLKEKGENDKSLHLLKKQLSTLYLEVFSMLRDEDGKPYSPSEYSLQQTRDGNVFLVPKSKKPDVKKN
Chain of Signal transducer and activator of transcription 3 (Homo sapiens) (P40763 whole entry, looked up): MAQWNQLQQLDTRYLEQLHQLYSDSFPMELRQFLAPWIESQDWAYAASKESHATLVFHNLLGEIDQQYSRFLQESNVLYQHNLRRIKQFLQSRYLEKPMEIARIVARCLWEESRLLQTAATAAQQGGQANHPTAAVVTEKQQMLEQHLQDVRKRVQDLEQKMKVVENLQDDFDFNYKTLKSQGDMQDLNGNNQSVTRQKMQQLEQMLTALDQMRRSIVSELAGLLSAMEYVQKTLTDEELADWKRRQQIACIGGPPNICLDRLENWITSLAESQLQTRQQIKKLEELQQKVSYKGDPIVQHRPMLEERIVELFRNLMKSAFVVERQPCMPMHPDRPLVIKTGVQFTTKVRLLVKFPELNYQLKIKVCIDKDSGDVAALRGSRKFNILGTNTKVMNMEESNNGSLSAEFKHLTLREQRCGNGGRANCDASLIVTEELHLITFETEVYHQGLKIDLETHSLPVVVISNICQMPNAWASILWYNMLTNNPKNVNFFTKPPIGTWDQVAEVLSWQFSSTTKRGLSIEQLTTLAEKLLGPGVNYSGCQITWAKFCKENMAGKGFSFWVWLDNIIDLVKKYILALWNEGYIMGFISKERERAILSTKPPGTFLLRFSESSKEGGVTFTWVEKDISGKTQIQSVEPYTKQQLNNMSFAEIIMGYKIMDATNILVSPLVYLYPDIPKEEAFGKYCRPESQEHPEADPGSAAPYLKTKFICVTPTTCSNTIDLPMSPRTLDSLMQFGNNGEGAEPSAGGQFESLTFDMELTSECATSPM
Chain of Cellular tumor antigen p53 (Homo sapiens) (P04637 whole entry, looked up): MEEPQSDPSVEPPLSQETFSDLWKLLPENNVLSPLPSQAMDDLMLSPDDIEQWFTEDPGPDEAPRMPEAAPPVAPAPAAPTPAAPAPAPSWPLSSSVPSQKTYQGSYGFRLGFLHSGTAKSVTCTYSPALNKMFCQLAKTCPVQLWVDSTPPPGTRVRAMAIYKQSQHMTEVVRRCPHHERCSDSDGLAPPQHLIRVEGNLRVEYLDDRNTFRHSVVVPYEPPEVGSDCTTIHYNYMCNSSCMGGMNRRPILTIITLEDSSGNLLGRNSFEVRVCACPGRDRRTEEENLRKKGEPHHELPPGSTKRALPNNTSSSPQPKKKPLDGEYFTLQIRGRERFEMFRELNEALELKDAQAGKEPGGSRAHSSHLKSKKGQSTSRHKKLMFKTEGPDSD

`CC(C)COC(=O)c1ccccc1C(=O)OCC(C)C`: the molecule was classed as inactive in assay [1], in assay [2], in assay [3], in [4], in assay [5] and in [6]. For the same molecule, the call in [7], in [8], in [9], in assay [10], in [11] and in assay [12] was inactive. Moreover, the call in assay [13], in assay [14], in assay [15] and in [16] was inactive.
Turning to `Cc1ccc([N+](=O)[O-])cc1`, the call in [17], in assay [1], in assay [2], in assay [3], in [5] and in assay [6] was inactive. Further, the call in assay [7], in [8], in [9], in assay [10], in assay [11] and in [12] was inactive. Further, the molecule was classed as inactive in assay [18], in assay [14], in assay [15], in assay [16] and in assay [19]. Moreover, the AC50 in assay [13] was 8.26 µM (active).
Turning to `CS(=O)(=O)NC(=O)c1cc(Oc2ccc(C(F)(F)F)cc2Cl)ccc1[N+](=O)[O-]`, the AC50 is 16 µM (active) in assay [1] and 3.32 µM (active) in assay [13]. Moreover, the call in [2], in [3], in assay [4], in assay [5], in assay [6] and in assay [7] was inactive. Moreover, the outcome in [8], in [9], in assay [10], in assay [11], in assay [12] and in assay [18] was inactive. The molecule was classed as inactive in [14], in [15], in assay [16], in assay [20] and in [19].
